The target in assay [1] is Lysosomal acid glucosylceramidase (Homo sapiens) (UniProt P04062). Description: Glucocerebrosidase-p2 (AID 348; in the data active means potency below about 10 µM; further: potency means the concentration at half of the fitted maximal effect). As to conditions: purified GBA, blue fluorogenic substrate, 40 min. The procedure, abridged:
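Normal human glucocerebrosidase (0.2 nM) with blue fluorogenic substrate (80 uM final) in citrate/phosphate pH 5.9 with 10mM sodium taurocholate, 0.01% tween-20; 40 min RT, NaOH/glycine stop; fluorescence Ex 365/Em 440; AC50 from a titration from 0.6 nM upwards.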

The nature of assay [2]: AP1 Signaling Pathway (AID 357).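 Further: ME-180 reporter cells stimulated with EGF at its EC50 level; on the % scale 0 is the no-effect control and ±100 the full control effect.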 As to conditions: ME-180 AP-1-bla reporter, EGF-induced, beta-lactamase ratio, 5 h; at 7.69 µM (top of the series) unless noted. The procedure, abridged:
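First, ME-180 AP-1-bla cells were cultured overnight at 37 °C in low-serum Opti-MEM. Next, titrated compounds with EC50 EGF were incubated 5 hours. Finally, CCF4 was added for 2.5 hours and the 460/530 nm ratio recorded.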

Assay [3] deals with Cytochrome P450 1A2 (Homo sapiens) (UniProt P05177). Description: p450-cyp1a2 (AID 410; calls by dose curve; further: potency means the concentration at half of the fitted maximal effect). As to conditions: recombinant CYP1A2, luciferin-ME demethylation, luminescence; series mostly up to 57 µM. The procedure, abridged: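 O-Demethylation of luciferin 6' methyl ether by human CYP1A2 is monitored as luciferase luminescence. Substrate sits at Km (100uM); enzyme is 20nM. Values are scaled to 57 uM furafylline as maximal inhibition.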
Sequence of Cytochrome P450 1A2 (Homo sapiens) (P05177 whole entry, looked up): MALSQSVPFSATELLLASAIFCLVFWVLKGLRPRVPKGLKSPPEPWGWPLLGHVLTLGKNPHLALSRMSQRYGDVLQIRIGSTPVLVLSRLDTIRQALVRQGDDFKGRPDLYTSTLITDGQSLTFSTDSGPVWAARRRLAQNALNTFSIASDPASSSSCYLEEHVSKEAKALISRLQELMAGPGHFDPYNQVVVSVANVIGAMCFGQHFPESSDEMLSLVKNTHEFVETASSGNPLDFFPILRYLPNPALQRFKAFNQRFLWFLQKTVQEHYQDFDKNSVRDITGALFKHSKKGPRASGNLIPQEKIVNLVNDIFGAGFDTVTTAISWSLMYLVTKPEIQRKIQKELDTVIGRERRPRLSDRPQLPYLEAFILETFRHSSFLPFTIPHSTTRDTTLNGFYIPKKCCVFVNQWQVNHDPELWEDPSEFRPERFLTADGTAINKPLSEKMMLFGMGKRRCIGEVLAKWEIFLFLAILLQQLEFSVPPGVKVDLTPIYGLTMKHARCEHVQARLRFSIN

The nature of assay [4]: NFAT Signaling Pathway (AID 444).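 Further: carbachol stimulus at about its EC50 of 1 µM final; on the % scale 0 is the no-effect control and ±100 the full control effect.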 The conditions noted are these: Jurkat NFAT-bla M1, carbachol, beta-lactamase ratio, 5 h; at 7.69 µM (top of the series) unless noted. In outline:
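Read-out: CCF4 FRET ratio (460 nm/530 nm) after 1 h RT dye loading, used for %activity and AC50 from titration series. Cells: Jurkat NFAT-β-lactamase/M1 line, treated with compound plus 1 uM carbachol for 5 h, 37 °C.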

Assay [5] in a line: Stat Signaling Pathway (AID 446).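 Further: ME-180 cervical cancer cells given 40 pM IL-6 alongside compound; SIE-controlled beta-lactamase reporter measured as 460/530 nm FRET emission ratio; on the % scale 0 is the no-effect control and ±100 the full control effect.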 The conditions noted are these: ME-180 (cervical carcinoma) SIE beta-lactamase reporter, IL-6 stimulated, 5 h; at 7.69 µM (top of the series) unless noted. In outline:
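Normalization used AC90 stimulation (300 pM IL-6) and AC90 inhibition (125 nM pan-JAK inhibitor at 40 pM IL-6). The underlying signal is SIE-driven beta-lactamase in ME-180 cells after 5 h IL-6 exposure with compound.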

Assay [6] deals with Glucocorticoid receptor (Homo sapiens) (UniProt P04150). As to the kind of experiment: GR-EFC Redistribution (AID 451; calls by dose curve; further: potency means the concentration at half of the fitted maximal effect). As to conditions: CHO-K1 GR-EFC translocation, beta-gal luminescence, 2 h. The procedure, abridged:
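Translocation of GR-ED fusion to nuclear EA restores b-gal, read by luminescence after 1 h room-temperature detection. Engineered CHO-K1 biosensor cells, 1,000/well, exposed 2 h at 37 C to titrations up to 46 uM final.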

In assay [7] the target is Mitogen-activated protein kinase 10 (Mus musculus) (UniProt Q61831). Description: JNK3 AlphaScreen Assay (AID 530).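 Further: kinase came from lysate of stimulated human HepG2 cells; signal reports phosphorylation of biotinylated GST-cJun 1-79 at Ser73 with 10 µM ATP; on the % scale 0 is the no-effect control and ±100 the full control effect.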 The conditions noted are these: JNK3 lysate, c-Jun phosphorylation; series mostly up to 57.1 µM. In outline: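 qHTS titrations with 15 min compound pre-incubation before adding ATP (10 uM final). Read-out: AlphaScreen of Ser73-phosphorylated biotin-GST-cJun using HepG2 lysate JNK3 activated by IL-1β and TNFα.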

For assay [8], the target named is 3',5'-cyclic-AMP phosphodiesterase 4B (Homo sapiens) (UniProt Q07343). As to the kind of experiment: qHTS Assay for Inhibitors of PDE-IV (AID 607; active means well fitted activation curve with a large enough effect in the main read-out, with a control signal flat, not every such curve was filed as active; further: % of control where 0% means no effect). As to conditions: HEK293 ACTOne CNG channel cells, membrane potential fluorescence; series mostly up to 22.9 µM. The procedure, abridged: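 HEK293 ACTOne cells with CNG channel (1000/well), endogenous PDE4; membrane potential dye, compounds up to 22.9 uM final. Fluorescence Ex 535/Em 590; RO 20-1724 (100 uM final) as reference.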
Sequence of 3',5'-cyclic-AMP phosphodiesterase 4B (Homo sapiens) (Q07343 whole entry, looked up): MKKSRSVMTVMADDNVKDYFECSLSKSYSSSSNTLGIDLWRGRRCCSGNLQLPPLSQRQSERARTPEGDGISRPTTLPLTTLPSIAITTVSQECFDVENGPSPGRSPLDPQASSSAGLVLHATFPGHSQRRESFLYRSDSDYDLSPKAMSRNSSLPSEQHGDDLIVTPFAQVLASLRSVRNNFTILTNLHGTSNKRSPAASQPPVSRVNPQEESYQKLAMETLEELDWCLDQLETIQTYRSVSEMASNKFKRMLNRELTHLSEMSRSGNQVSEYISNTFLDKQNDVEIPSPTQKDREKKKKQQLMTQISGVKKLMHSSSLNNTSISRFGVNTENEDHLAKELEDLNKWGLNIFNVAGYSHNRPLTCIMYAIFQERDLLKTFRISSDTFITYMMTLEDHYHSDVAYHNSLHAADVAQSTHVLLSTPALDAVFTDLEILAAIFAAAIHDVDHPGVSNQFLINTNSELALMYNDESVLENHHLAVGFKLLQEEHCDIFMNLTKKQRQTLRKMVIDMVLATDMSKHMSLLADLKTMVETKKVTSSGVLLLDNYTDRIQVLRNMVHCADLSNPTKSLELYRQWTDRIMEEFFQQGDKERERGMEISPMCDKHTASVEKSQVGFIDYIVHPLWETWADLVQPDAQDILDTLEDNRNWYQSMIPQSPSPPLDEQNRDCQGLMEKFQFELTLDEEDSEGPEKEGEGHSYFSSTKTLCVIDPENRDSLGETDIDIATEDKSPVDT
A general note: In qHTS, concentration-response curves come from the screen itself.

The target of assay [9] is Cytochrome P450 3A4 (Homo sapiens) (UniProt P08684). Description: qHTS Assay for Inhibitors and Substrates of Cytochrome P450 3A4 (AID 884; active means well fitted curve in the direction sought with a large enough effect; an effect the other way counts as inactive or inconclusive; further: on the % scale 0 is the no-effect control and ±100 the full control effect; nearly all actives have a fitted effect of over 50% in size). As to conditions: recombinant CYP3A4, Luciferin-PPXE luminescence; series mostly up to 57.1 µM. In outline: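 Luminescent readout of luciferin produced by CYP3A4 (20 nM) dealkylation of Luciferin-PPXE, 25 uM (its KM). NADPH-driven reaction ran 60 min at RT after 10 min compound preincubation; data scaled to 57 uM ketoconazole as 100% inhibition.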
Sequence of Cytochrome P450 3A4 (Homo sapiens) (P08684 whole entry, looked up): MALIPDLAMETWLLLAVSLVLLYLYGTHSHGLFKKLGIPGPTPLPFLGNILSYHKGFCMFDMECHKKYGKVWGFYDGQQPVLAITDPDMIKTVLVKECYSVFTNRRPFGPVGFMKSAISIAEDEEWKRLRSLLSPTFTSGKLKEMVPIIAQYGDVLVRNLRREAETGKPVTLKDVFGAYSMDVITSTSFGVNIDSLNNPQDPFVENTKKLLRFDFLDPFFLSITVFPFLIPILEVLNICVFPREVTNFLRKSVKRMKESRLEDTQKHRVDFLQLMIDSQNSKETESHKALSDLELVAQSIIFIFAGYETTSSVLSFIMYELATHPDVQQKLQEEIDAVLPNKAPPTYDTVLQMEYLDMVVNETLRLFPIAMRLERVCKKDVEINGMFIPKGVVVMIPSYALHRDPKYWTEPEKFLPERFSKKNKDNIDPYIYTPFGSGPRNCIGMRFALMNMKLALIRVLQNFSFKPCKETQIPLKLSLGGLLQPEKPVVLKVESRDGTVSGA

The target is the same in assay [10]. Description: qHTS Assay for Activators of Cytochrome P450 3A4 (AID 885; active means well fitted curve in the direction sought with a large enough effect; an effect the other way counts as inactive or inconclusive; further: nearly all actives have a fitted effect of over 65% in size; further: potency means the concentration at half of the fitted maximal effect). As to conditions: recombinant CYP3A4, Luciferin-PPXE luminescence, 60 min; series mostly up to 57.1 µM. The procedure, abridged: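 Human CYP3A4 dealkylates Luciferin-PPXE to luciferin, which luciferase detection converts to light. Substrate was at its KM (25uM), buffer 200mM KPO4, reaction 60 min at RT.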

The target of assay [11] is Cytochrome P450 2D6 (Homo sapiens) (UniProt P10635). As to the kind of experiment: qHTS Assay for Inhibitors and Substrates of Cytochrome P450 2D6 (AID 891; active means well fitted curve in the direction sought with a large enough effect; an effect the other way counts as inactive or inconclusive; further: nearly all actives have a fitted effect of over 60% in size; further: potency means the concentration at half of the fitted maximal effect). As to conditions: recombinant CYP2D6, luciferin-ME EGE luminescence; series mostly up to 57.1 µM. In outline: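 Luminescent read-out of luciferin formed by 5 nM human CYP2D6 demethylating 30 uM Luciferin-ME EGE (Km level) over 60 min at room temperature after NADPH regeneration addition. Data normalized to full inhibition by 1.43 uM quinidine.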
Sequence of Cytochrome P450 2D6 (Homo sapiens) (P10635 whole entry, looked up): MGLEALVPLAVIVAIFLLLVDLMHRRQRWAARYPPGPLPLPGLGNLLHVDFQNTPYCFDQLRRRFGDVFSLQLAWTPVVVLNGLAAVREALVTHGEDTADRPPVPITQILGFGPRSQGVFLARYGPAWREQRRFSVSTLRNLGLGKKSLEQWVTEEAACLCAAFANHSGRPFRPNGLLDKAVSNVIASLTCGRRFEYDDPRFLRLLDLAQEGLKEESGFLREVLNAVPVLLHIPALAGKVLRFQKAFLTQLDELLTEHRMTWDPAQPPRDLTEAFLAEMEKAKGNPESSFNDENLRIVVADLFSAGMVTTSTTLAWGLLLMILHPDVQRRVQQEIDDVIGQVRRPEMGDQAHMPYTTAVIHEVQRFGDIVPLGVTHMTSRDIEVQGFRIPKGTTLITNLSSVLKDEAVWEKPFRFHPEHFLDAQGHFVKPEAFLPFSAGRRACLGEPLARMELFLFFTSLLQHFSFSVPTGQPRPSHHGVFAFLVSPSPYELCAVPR

Assay [12] is described as follows: Primary qHTS for small molecule stabilizers of the endoplasmic reticulum resident proteome: Secreted ER Calcium Modulated Protein (SERCaMP) assay (AID 1508630; active means well fitted curve in the direction sought with a large enough effect; an effect the other way counts as inactive or inconclusive; further: on the % scale 0 is the no-effect control and ±100 the full control effect). As to conditions: SH-SY5Y GLuc-SERCaMP (Gaussia luciferase released on ER calcium loss) secretion, thapsigargin, luminescence; series mostly up to 38.4 µM. In outline:
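The SH-SY5Y reporter protocol was run at 3 concentrations up to 38.3 uM (primary) or 11 concentrations (follow-up): 16 h compound, 100 nM thapsigargin for 4 h, then extracellular luciferase luminescence.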

For assay [13], the target named is Cytochrome P450 2C19 (Homo sapiens) (UniProt P33261). As to the kind of experiment: qHTS Assay for Inhibitors and Substrates of Cytochrome P450 2C19 (AID 899; active means well fitted curve in the direction sought with a large enough effect; an effect the other way counts as inactive or inconclusive; further: on the % scale 0 is the no-effect control and ±100 the full control effect; nearly all actives have a fitted effect of over 60% in size). As to conditions: recombinant CYP2C19, luciferin-H EGE luminescence; series mostly up to 57.1 µM. The procedure, abridged:
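Luminescence readout of luciferin formed from 10uM Luciferin-H EGE (KM level) by 5 nM CYP2C19 in 50mM KPO4. 60 min NADPH-driven reaction at 37C after 10 min compound preincubation; data scaled to 57uM ketoconazole inhibition.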

Molecules are shown by their SMILES. A number with no mark means an inactive call. Inconclusive results are not listed. The source made the active and inactive calls. Unless noted, the call rests on the fitted dose curve; in most records, active means well fitted curve in either direction with a large enough effect (not every such curve was filed as active); inconclusive means small, poorly fitted or top-dose-only effect, or another doubt; inactive means flat fitted curve, though single readings scatter.

Sequence of Glucocorticoid receptor (Homo sapiens) (P04150 whole entry, looked up, the tested form may be a part): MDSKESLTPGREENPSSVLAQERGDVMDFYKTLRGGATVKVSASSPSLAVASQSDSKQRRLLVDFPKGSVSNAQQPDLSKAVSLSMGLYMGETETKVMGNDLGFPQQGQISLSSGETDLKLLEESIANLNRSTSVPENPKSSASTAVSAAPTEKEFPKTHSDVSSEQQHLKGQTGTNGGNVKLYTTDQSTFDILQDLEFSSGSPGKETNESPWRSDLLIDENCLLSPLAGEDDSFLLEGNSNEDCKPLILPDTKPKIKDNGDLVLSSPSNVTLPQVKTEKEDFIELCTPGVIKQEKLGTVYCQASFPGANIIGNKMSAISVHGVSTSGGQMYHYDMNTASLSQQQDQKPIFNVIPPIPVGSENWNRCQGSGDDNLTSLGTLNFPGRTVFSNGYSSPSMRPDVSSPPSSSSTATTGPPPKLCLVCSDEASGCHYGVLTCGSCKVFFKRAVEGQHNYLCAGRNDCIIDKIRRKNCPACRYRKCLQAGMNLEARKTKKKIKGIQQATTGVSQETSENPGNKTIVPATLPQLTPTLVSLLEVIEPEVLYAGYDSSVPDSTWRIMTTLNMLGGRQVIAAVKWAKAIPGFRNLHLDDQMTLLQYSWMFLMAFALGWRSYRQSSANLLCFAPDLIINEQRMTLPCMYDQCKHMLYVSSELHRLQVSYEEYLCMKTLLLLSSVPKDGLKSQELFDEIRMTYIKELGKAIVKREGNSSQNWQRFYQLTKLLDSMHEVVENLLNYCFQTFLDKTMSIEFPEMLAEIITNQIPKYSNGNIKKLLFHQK
Sequence of Lysosomal acid glucosylceramidase (Homo sapiens) (P04062 whole entry, looked up): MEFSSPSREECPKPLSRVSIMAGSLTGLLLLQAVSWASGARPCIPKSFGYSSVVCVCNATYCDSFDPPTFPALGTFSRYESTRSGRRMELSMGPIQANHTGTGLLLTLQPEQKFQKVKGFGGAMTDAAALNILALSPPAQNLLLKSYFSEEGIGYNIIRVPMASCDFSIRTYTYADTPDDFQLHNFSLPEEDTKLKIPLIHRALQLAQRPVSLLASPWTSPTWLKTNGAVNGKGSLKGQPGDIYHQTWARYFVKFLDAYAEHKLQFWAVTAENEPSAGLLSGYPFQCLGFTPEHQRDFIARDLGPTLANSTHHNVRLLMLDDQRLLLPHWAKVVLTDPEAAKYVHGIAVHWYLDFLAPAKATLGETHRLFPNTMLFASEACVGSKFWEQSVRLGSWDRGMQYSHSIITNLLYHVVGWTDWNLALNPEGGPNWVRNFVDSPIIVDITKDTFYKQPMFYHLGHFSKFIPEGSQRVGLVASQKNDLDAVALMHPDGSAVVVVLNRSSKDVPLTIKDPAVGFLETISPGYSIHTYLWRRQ
Sequence of Cytochrome P450 2C19 (Homo sapiens) (P33261 whole entry, looked up): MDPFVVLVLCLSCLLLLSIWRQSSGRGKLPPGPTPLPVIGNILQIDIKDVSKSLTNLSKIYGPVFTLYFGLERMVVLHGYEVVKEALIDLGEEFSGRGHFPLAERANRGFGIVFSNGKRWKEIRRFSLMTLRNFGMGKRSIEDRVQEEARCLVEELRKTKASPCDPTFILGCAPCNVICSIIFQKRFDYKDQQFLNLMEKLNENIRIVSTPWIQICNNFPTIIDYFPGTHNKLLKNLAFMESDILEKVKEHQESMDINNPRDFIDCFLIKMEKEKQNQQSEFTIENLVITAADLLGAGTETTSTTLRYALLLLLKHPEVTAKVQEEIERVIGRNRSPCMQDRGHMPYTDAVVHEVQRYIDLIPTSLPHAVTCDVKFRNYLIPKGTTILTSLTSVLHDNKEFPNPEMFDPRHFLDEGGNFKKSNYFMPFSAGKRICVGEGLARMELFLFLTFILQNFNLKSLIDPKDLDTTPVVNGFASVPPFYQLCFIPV

`O=S(=O)(c1ccccc1)N1CCC2(CC1)CN(C(c1ccccc1)c1ccccc1)C2`: the Potency in assay [1] is above 11.4 µM; in assay [6] it was above 46 µM; in assay [10] it was 3.16 µM (active); in [11], 2.51 µM (active). Further, the activity change, negative = inhibition in assay [2] was 15.1%; in [4], -14.8%. Moreover, the Potency entry in assay [3], in assay [7], in [8] and in assay [9] was “inactive” each time. The activity, negative = inhibition in assay [5] was -6.71%. The result in assay [12] was inactive.

`Cc1noc(C)c1C(=O)N1CCC[C@@]2(CCN(Cc3ccc(C#N)cc3)C2)C1`: the Potency is above 11.4 µM in assay [1] and above 46 µM in assay [6]. For the same compound, the activity change, negative = inhibition in assay [2] was -6.54%; in assay [4], 17.1%. The Potency entry in assay [3], in assay [7], in assay [8], in [9], in assay [11] and in [13] was “inactive” in each case. In addition, the activity, negative = inhibition in assay [5] was 6.11%. Besides, the outcome in assay [12] was inactive.

Turning to `COC(=O)N1CCC2(CCCN(C(=O)Nc3ccc(OC)cc3)C2)CC1`, the Potency is above 11.4 µM in [1], 20 µM (active) in assay [3] and above 46 µM in assay [6]. Moreover, the activity change, negative = inhibition in assay [2] was -3.8%; in assay [4] it was -6.91%. The activity, negative = inhibition in [5] was -13.9%. Besides, the Potency entry in assay [7], in assay [8] and in assay [10] was “inactive” throughout. Moreover, the outcome in assay [12] was inactive.

`O=C(c1cccc(F)c1)N1CCC2(CC1)CCN(c1ncccn1)CC2`: the Potency in assay [1] was above 11.4 µM; in assay [3] it was 10 µM (active); in [6], above 46 µM; in assay [10], 7.94 µM (active). The activity change, negative = inhibition was -6.18% in assay [2] and 2.49% in [4]. In addition, in [5], the activity, negative = inhibition was -11.5%. Further, the Potency result in assay [7], in assay [8] and in assay [9] was “inactive” each time. For the same compound, in assay [12], the result was inactive.

Consider `COC(=O)N1CCC[C@@]2(CCN(C(=O)Nc3ccc(OC)cc3)C2)C1`, for which the Potency in assay [1] was above 11.4 µM; in assay [6], above 46 µM. Besides, the activity change, negative = inhibition in [2] is -11%; in assay [4], -1.85%. The Potency entry in assay [3], in assay [7], in [8] and in assay [10] was “inactive” throughout. Also, the activity, negative = inhibition in assay [5] is 3.7%. Besides, the outcome in [12] was inactive.

On to `O=C(c1cnccn1)N1CCC2(CC1)CCN(c1ncccn1)CC2`, for which the Potency in assay [1] was above 11.4 µM; in assay [6] it was above 46 µM; in [10] it was 7.94 µM (active). The activity change, negative = inhibition in assay [2] was -5.54%; in assay [4] it was 6.93%. Further, the Potency result in assay [3], in assay [7], in [8] and in assay [9] was “inactive” in each case. The activity, negative = inhibition in [5] was -9.82%. The outcome in assay [12] was inactive.

Turning to `O=C(c1ccco1)N1CCC2(CCCN(c3ccccc3)C2)CC1`, the Potency in assay [1] is above 11.4 µM; in assay [6] it was above 46 µM. For the same compound, the activity change, negative = inhibition in assay [2] was -6.34%; in assay [4], -15.1%. The Potency entry in [3], in assay [7], in [8] and in assay [10] was “inactive” each time. The activity, negative = inhibition in [5] is -2.43%. For the same compound, the outcome in assay [12] was inactive.
